# Tb PYK inh: inhibitors of Trypanosoma brucei pyruvate kinase; Q57TT1; TbPYK enzyme, Kinase-Glo Plus ATP luminescence, 45 min; Potency, µM (titrated, usually from 76.8 µM), inactives show top-dose activity, negative = inhibition, usual class: inhibitors; actives 0.12% (n = 410,000); AID 624173; also: % is scaled to controls: 0 for no effect and ±100 for the full control effect; nearly all actives have a fitted effect of over 50% in size
#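 T. brucei PYK with substrate was exposed to pin-transferred compounds across a concentration series, then started with 130 uM ADP (final). After 45 min at room temperature, Kinase-Glo Plus luminescence was read, normalized and curve-fitted.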
# Giardia FBPA inh: Giardia lamblia aldolase inhibition | purified Giardia FBPA | actives 0.71% (n = 290,000) | AID 2451 | Potency, µM (titrated, usually from 59.6 µM), without a hit: at the highest dose activity, negative = inhibition, hits mostly inhibitors | A8B2U2; also: % is scaled to controls: 0 for no effect and ±100 for the full control effect; nearly all actives have a fitted effect of over 55% in size
#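 40 nM FBPA preincubated 10 min at RT with compound (up to 57.5 uM final), then substrate plus GAPDH/TPI/NAD/arsenate coupling and diaphorase/resazurin added. Fluorescence read after 20 min at RT, 525/598 nm.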
# LmPK inhibitor: inhibitors of Leishmania mexicana pyruvate kinase; actives 0.37% (n = 290,000); Q27686; Potency, µM (doses to about 57.5 µM), for the others: at the top dose activity change, negative = inhibition, usual class: inhibitors; purified LmPK, Kinase-Glo ATP luminescence, 1 h; also: % is scaled to controls: 0 for no effect and ±100 for the full control effect
# Target sequence (Q27686 whole entry, looked up): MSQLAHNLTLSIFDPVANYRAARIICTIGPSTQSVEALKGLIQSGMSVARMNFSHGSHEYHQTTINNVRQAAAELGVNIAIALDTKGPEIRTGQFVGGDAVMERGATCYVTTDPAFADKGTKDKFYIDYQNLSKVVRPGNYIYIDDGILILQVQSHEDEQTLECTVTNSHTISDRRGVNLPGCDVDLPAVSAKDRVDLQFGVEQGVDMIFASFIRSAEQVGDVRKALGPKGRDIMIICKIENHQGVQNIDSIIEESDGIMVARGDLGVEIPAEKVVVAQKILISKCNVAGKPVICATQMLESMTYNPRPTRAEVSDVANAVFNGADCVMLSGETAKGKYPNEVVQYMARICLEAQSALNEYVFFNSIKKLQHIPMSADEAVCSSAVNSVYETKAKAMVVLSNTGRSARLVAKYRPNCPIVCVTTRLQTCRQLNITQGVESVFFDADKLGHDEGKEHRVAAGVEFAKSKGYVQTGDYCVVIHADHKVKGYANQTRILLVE
#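 Kinase-Glo luminescence read after 1 h RT reaction of 0.1 nM LmPK with 0.5 mM PEP and 0.1 mM ADP. Activity scaled between uninhibited and enzyme-free controls.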
# RE007 growth inh: less growth of the S. pombe RE007 Vpr strain. S. pombe RE007 Vpr strain, BacTiter-Glo ATP luminescence, 24 h. Potency, µM (top dose mostly 92.2 µM), inactives show top-dose activity change, negative = less growth, actives largely listed as inhibitors. actives 0.21% (n = 360,000); active = well fitted falling curve with a large enough effect; inconclusive = small, poorly fitted or top-dose-only effect; inactive = no such curve, though single readings can be large or run the other way; also: % is scaled to controls: 0 for no effect and ±100 for the full control effect; nearly all actives have a fitted effect of over 50% in size
#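 Fission yeast strain RE007, carrying one chromosomally integrated HIV-1 vpr copy, was seeded at OD 0.01 in PMG+AL medium with 23 nL pinned compound. After 24 h at 30 °C and 99% humidity, viability was read by BacTiter-Glo luminescence.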
# SARS PLpro yeast: SARS-CoV PLP inhibition in yeast. S. cerevisiae expressing SARS-CoV PLpro, growth rescue. Potency, µM (top dose mostly 32.9 µM), for inactives: at the highest dose activity, positive = growth rescue, actives largely listed as activators. actives 0.19% (n = 330,000). AID 485353; calls by dose curve; also: 0% is about no effect; nearly all actives have a fitted effect of over 55% in size
# An asterisk follows results filed as active; ? = inconclusive; · = no result given; [ ] = another dose, or the depositor's remark. Compounds with a hit are over-represented: about 1.1% of the library has one in this group of screens. Unless noted, calls follow the shape of the dose curve; as a rule, active = well fitted curve in the direction sought with a large enough effect; inconclusive = small, poorly fitted or top-dose-only effect, or another doubt; inactive = no such curve, though single readings can be large; an effect the other way counts as inactive or inconclusive. Potency is read from the fitted curve at half-maximal effect.
SMILES,Tb PYK inh,Giardia FBPA inh,LmPK inhibitor,RE007 growth inh,SARS PLpro yeast
O=c1oc2ccccc2cc1-c1cn2cc(Cc3ccc(Cl)cc3)sc2n1,1%,·,·,·,·
CC[n+]1c(/C=C/C=C/c2ccc(N(C)C)cc2)sc2ccccc21,?,-2%,16µM*,6.3µM*,-7%
Cc1cccc2cc(COC(=O)c3ccccc3)c(=O)[nH]c12,3%,0%,0%,21%,-7%
C[n+]1cccc2cccc([O-])c21,-4%,0.45µM*,-3%,4%,-1%
CCCC(=O)NC(c1ccc(C(C)C)cc1)c1ccc2cccnc2c1O (stereo unspecified),-8%,?,-10%,-30%,?
COC(=O)c1ccc(-c2noc(CN(C)CCC3CCCCO3)n2)cc1 (stereo unspecified),3%,18µM*,-24%,-3%,-7%
Cc1ccc(NC(=O)c2cnn3c(C(F)F)cc(-c4ccccc4)nc23)c(C)c1,1%,·,·,·,·
c1ccc(Nc2nc3ccccc3o2)cc1,-6%,0%,16µM*,?,5%
COc1ccc(-c2n[nH]c(=S)n2/N=C/c2cccn2C)cc1,2.5µM*,13%,-4%,3%,-1%
CCCc1cc(C(=O)Nc2cccc(Cl)c2)no1,-10%,2%,22µM*,?,-12%
O=C(Nc1ccccc1)Nc1nnc(-c2ccccc2)o1,-17%,-4%,-7%,0%,1%
Cc1ccccc1NC(=S)c1nc2ccccc2[nH]1,-2%,?,-6%,?,·
Cc1ccc(-n2c(C)cc(/C=N/NC(=O)c3ccncc3)c2C)cc1,3%,-22%,0%,3%,2%
CCc1cc(OC)c(CC(C)N)cc1OC (stereo unspecified),-6%[157 µM],·,·,·,·
COc1ccc(S(=O)(=O)Oc2ccc3ccccc3c2)cc1,-8%,-1%,1%,-11%,-16%
Cc1ccc(N2C(=O)NC(=O)/C(=C/c3cnc(-c4ccccc4)nc3)C2=O)cc1C,16%,1%,4%,-14%,13µM*
c1ccc(-c2nnc(NC3=NCCC3)o2)cc1,-11%,3%,20µM*,-19%,-2%
Cc1ccc(NCCC(=O)c2cccs2)cc1C,2%,1%,-1%,40µM*,-1%
CCc1cccc2c(C(=O)CSc3nncn3-c3ccccc3OC)c[nH]c12,0%,9%,2%,4%,13µM*
[O-]/C(=C(\C(=S)NCc1ccccc1)[n+]1ccccc1)c1ccc(Cl)cc1,7%,-21%,1%,-23%,1%
N/C(=N\OC(=O)c1ccc(Cl)cc1)c1nonc1N,-18%,-2%,13µM*,-21%,-5%
Cc1ccc(C)c(NC(=O)N2CCC(N3CCN(Cc4ccc(F)cc4)C(=O)C3=O)CC2)c1,-2%,·,·,·,·
COc1ccc(S(=O)(=O)Nc2cc(OC)cc3cccnc23)cc1,·,-9%,·,·,·
COc1ccc(C(=O)/C=C/Nc2cccc(O)c2)cc1,·,-10%,25µM*,-11%[3.69 µM],-41%
Cc1cc(OCC(=O)Nc2cc(-c3nc4ccccc4[nH]3)ccc2C)ccc1Cl,-2%,·,·,·,·
SMILES,Tb PYK inh,Giardia FBPA inh,LmPK inhibitor,RE007 growth inh,SARS PLpro yeast
CCSC(=O)N=Nc1ccc(O)cc1,-12%,·,·,16µM*,·
COC(=O)C(N)Cc1ccc(O)cc1 (stereo unspecified),0%,-7%,-4%,15%,1%
COc1cc(NCc2ccc3nc(N)nc(N)c3c2C)cc(OC)c1OC,-7%,5.6µM*,·,·,·
O=S(=O)(c1ccc2nc(-c3ccco3)c(-c3ccco3)nc2c1)N1CCOCC1,16µM*,2.5µM*,-5%,0%,8%
NS(=O)(=O)c1ccc(CNC(=S)Nc2ccc(F)c(Cl)c2)cc1,-2%,-15%,3%,5%,7%
Cc1ccnc(NC(=O)c2cc3ccccc3o2)c1,-17%,·,·,-26%,6%
Cc1ccc2oc3nc(C)c(C(=O)O)cc3c(=O)c2c1,?,2%,16µM*,-19%,-7%
CC(C)(C)c1cc(-c2n[nH]c(=S)n2-c2ccc(Cl)cc2)n[nH]1,?,8%,13µM*,2%,0%
COc1ccc(-c2nnc(NC(=O)c3ccc(S(=O)(=O)N4CCc5ccccc5C4)cc3)o2)cc1,9%,?,5%,-4%,-5%
COc1ccc2oc(-c3ccc(NC(=O)c4ccc(Cl)cc4Cl)cc3)nc2c1,1%,·,·,·,·
CC(C)(C)C(=O)NC1=NCCS1,-1%,-2%,-4%,7%,3%
CCOC(=O)c1c(C)nc2c(c1-c1cc(OC)ccc1OC)C(=O)c1ccccc1-2,·,-5%,0%,14%[3.69 µM],1%
CC(C)C(Cl)=NOC(=O)Nc1ccc(F)cc1,-9%,·,·,10µM*,·
Cc1[nH][nH]c(=O)c1C(c1ccc(-c2ccc(Cl)cc2Cl)o1)c1c(C)[nH][nH]c1=O,·,13µM*,13%,·,-13%
O=C(O)c1ccc2nc3c(nc2c1)-c1ccccc1C3=O,32µM*,?,?,-15%,-2%
Cc1c(CNC2CCCCCC2)c(C(=O)O)c(C)n1Cc1ccc(F)cc1Cl,-11%,·,·,·,·
Cn1c(COc2ccc(Br)cc2)nnc1SC1CCc2ccccc2C1=O (stereo unspecified),-17%,18µM*,3%,10%,-1%
Cc1cc(C)c2c(c1)c(C)cc1nnc(SCC(=O)c3ccc(F)cc3)n12,-29%,·,·,·,·
O=C(O)CCn1cc(C=C2C(=O)NC(=S)NC2=O)c(-c2cc3ccccc3oc2=O)n1,14µM*,?,6%,-8%,0%
NC(=S)NNc1cc(Cl)cc(Cl)c1,1%,?,-4%,8.9µM*,-44%
CN(C)C(CNC(=O)c1cc(-c2ccco2)nc2ccccc12)c1ccccc1 (stereo unspecified),-30%,·,·,3%,10µM*
CC(=O)NC(c1ccc(Cl)cc1)c1ccc2cccnc2c1O (stereo unspecified),-2%,·,·,?,·
COc1ccc(-c2nc3ccccc3s2)cc1,?,-5%,13µM*,?,-3%
COc1cc(/C=N/N(C)c2ccccc2)cc(Cl)c1O,4%,-13%,-2%,28µM*,-27%
COc1ccc(/C=N\NC(=S)SCN2C(=O)C3CCC(C)(C2=O)C3(C)C)cc1 (stereo unspecified),1%,·,·,2%,·
CCOC(=O)c1sc2ncn(CC(=O)Nc3cccc(C)c3)c(=O)c2c1C,6%,·,·,·,·
